Source: PubChem BioAssay (EPA / NIEHS)
Active and inactive are the calls of the source. The calls were made as follows: active = hit-call score of the fitted dose curve at least 0.9, where 1 is the maximum; inactive = score below 0.9.

Experiments:
Details in all cases: mRNA level, 48 h; actives raise or lower the signal
CYP2C8 (gene 1558) = test: LTEA_HepaRG_CYP2C8: Life Technologies and Expression Analysis (LTEA) Assay for CYP2C8 using HepaRG (AID 2283483)
In short: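 HepaRG (human liver line), 48 h chemical exposure, 8-pt half-log series from 100 uM, 0.5% DMSO vehicle. Readout: CYP2C8 transcript by qRT-PCR, housekeeping-normalized. Bidirectional fit vs DMSO baseline.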

CYP2C9 (gene 1559) = test: LTEA_HepaRG_CYP2C9: Life Technologies and Expression Analysis (LTEA) Assay for CYP2C9 using HepaRG (AID 2283484)
In short: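 HepaRG, 48 h dosing, 8-pt half-log series, top 100 uM, 0.5% DMSO vehicle. Read-out: CYP2C9 transcript by TaqMan qRT-PCR, housekeeping-normalized (ACTB/GAPDH/POLR2A). Gain or loss fitted vs DMSO baseline.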

CYP4A11 (gene 1579) = test: LTEA_HepaRG_CYP4A11: Life Technologies and Expression Analysis (LTEA) Assay for CYP4A11 using HepaRG (AID 2283486)
In short: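 Readout is CYP4A11 mRNA induction or suppression (qRT-PCR, ACTB/GAPDH/POLR2A normalization) in human HepaRG cells after 48 h chemical treatment, concentrations to 100 uM in 0.5% DMSO, fitted bidirectionally against vehicle.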

[1] = read-out: DNA damage-inducible transcript 3 (DDIT3), DDIT3 (gene 1649); test: LTEA_HepaRG_DDIT3: Life Technologies and Expression Analysis (LTEA) Assay for DNA damage-inducible transcript 3 (DDIT3) using HepaRG (AID 2283488)
In short: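 Eight-point concentration-response (100 uM highest, half-log dilutions) in HepaRG, 48 h, duplicate wells. Endpoint: qRT-PCR mRNA, normalized (ACTB, GAPDH, POLR2A), bidirectional fitting with DMSO as baseline.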

[2] = read-out: Pro-epidermal growth factor (Homo sapiens) (UniProt P01133); test: LTEA_HepaRG_EGF: Life Technologies and Expression Analysis (LTEA) Assay for Epidermal growth factor (EGF) using HepaRG (AID 2283489)
In short: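 EGF expression changes in human HepaRG cells are scored by bidirectional fitting relative to 0.5% DMSO controls. Chemicals are tested at eight half-log concentrations up to 100 uM for 48 h in serum-free induction medium.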

[3] = read-out: Early growth response protein 1 (EGR1) transcription factor, EGR1 (gene 1958); test: LTEA_HepaRG_EGR1: Life Technologies and Expression Analysis (LTEA) Assay for Early growth response protein 1 (EGR1) transcription factor using HepaRG (AID 2283490)
In short: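 HepaRG, 48 h exposure, 8-pt half-log series from 100 uM, 0.5% DMSO vehicle; EGR1 transcript by TaqMan qRT-PCR (Fluidigm array), housekeeping-normalized; bidirectional fit relative to DMSO baseline.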

[4] = read-out: Ezrin (EZR), EZR (gene 7430); test: LTEA_HepaRG_EZR: Life Technologies and Expression Analysis (LTEA) Assay for Ezrin (EZR) using HepaRG (AID 2283491)
In short: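 EZR transcript levels came from Fluidigm qRT-PCR and were normalized to three housekeeping genes after 48 h chemical exposure of HepaRG cells. Dosing used an 8-point half-log series with a 100 uM top concentration in 0.5% DMSO, tested in duplicate; both directions were fitted versus vehicle.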

[5] = read-out: Cytochrome P450 3A7 (Homo sapiens) (UniProt P24462); test: LTEA_HepaRG_CYP3A7: Life Technologies and Expression Analysis (LTEA) Assay for CYP3A7 using HepaRG (AID 2283492)
In short: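 Cells were thawed, plated, cultured 48 h, then treated for a further 48 h with chemicals (eight-point half-log series from 100 uM, 0.5% DMSO). RNA was isolated and CYP3A7 expression quantified by qRT-PCR normalised to ACTB, GAPDH and POLR2A.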

CYP3A5 (gene 1577) = test: LTEA_HepaRG_CYP3A5: Life Technologies and Expression Analysis (LTEA) Assay for CYP3A5 using HepaRG (AID 2283493)
In short: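 Readout was CYP3A5 mRNA by qRT-PCR. HepaRG cultures were exposed for 48 h in serum-free induction medium to chemicals at up to 100 uM, and responses were fitted in both directions relative to DMSO vehicle.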

[6] = read-out: Fatty Acid-Binding Protein 1 (FABP1), FABP1 (gene 2168); test: LTEA_HepaRG_FABP1: Life Technologies and Expression Analysis (LTEA) Assay for Fatty Acid-Binding Protein 1 (FABP1) using HepaRG (AID 2283494)
In short: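 qRT-PCR readout of FABP1 transcript (normalized to three housekeeping genes) after 48 h chemical exposure of HepaRG cells; eight concentrations, half-log steps, max 100 uM, 0.5% DMSO vehicle; gain or loss fitted relative to DMSO baseline.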

[7] = read-out: Cytochrome P450 4A22 (Homo sapiens) (UniProt Q5TCH4); test: LTEA_HepaRG_CYP4A22: Life Technologies and Expression Analysis (LTEA) Assay for Cytochrome P450 4A22 (CYP4A22) using HepaRG (AID 2283495)
In short: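 Cryopreserved HepaRG cells, plated and cultured 48 h, then switched to serum-free induction medium and treated 48 h (duplicates, up to 100 uM, half-log steps, 0.5% DMSO). Expression change of CYP4A22 was fitted bidirectionally against vehicle.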

[8] = read-out: Cytochrome P450 7A1 (Homo sapiens) (UniProt P22680); test: LTEA_HepaRG_CYP7A1: Life Technologies and Expression Analysis (LTEA) Assay for Cytochrome P450 7A1 (CYP7A1) using HepaRG (AID 2283496)
In short: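 Using 0.5% DMSO as vehicle and baseline, chemicals were tested in duplicate over an 8-point range from 100 uM on HepaRG cells for 48 h; qRT-PCR signals were normalised to ACTB, GAPDH and POLR2A.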

[9] = read-out: Glutathione S-Transferase (GSTA2), GSTA2 (gene 2939); test: LTEA_HepaRG_GSTA2: Life Technologies and Expression Analysis (LTEA) Assay for Glutathione S-Transferase (GSTA2) using HepaRG (AID 2283497)
In short: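 qRT-PCR readout of GSTA2 transcript, normalized to three housekeeping genes, fitted bidirectionally against 0.5% DMSO baseline. Differentiated HepaRG cells received compound for 48 h at 8 concentrations (top 100 uM, half-log steps).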

[10] = read-out: Glutamate-cysteine ligase catalytic (GCLC), GCLC (gene 2729); test: LTEA_HepaRG_GCLC: Life Technologies and Expression Analysis (LTEA) Assay for Glutamate-cysteine ligase catalytic (GCLC) using HepaRG (AID 2283498)
In short: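 HepaRG, 48 h exposure, 8-pt half-log series from 100 uM, 0.5% DMSO vehicle; TaqMan qRT-PCR for GCLC mRNA, housekeeping-normalized; bidirectional curve fit vs DMSO baseline.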

[11] = read-out: growth arrest and DNA damage 45 (GADD45G), GADD45G (gene 10912); test: LTEA_HepaRG_GADD45G: Life Technologies and Expression Analysis (LTEA) Assay for growth arrest and DNA damage 45 (GADD45G) using HepaRG (AID 2283499)
In short: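 Human hepatic HepaRG line treated 48 h with chemicals (eight concentrations, half-log steps from 100 uM); transcript induction or repression of GADD45G scored by qRT-PCR versus DMSO vehicle.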

[12] = read-out: Glutamate-cysteine ligase regulatory (GCLM), GCLM (gene 2730); test: LTEA_HepaRG_GCLM: Life Technologies and Expression Analysis (LTEA) Assay for Glutamate-cysteine ligase regulatory (GCLM) using HepaRG (AID 2283500)
In short: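 In this multiplexed HepaRG gene-expression assay, GCLM mRNA change after 48 h treatment (8 concentrations, max 100 uM) was scored against DMSO by bidirectional curve fitting.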

[13] = read-out: Glutathione S-transferase M3 (GSTM3), GSTM3 (gene 2947); test: LTEA_HepaRG_GSTM3: Life Technologies and Expression Analysis (LTEA) Assay for Glutathione S-transferase M3 (GSTM3) using HepaRG (AID 2283501)
In short: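 Changes in GSTM3 expression, an oxidative-stress marker, were scored by bidirectional curve fitting against 0.5% DMSO vehicle. Human HepaRG cultures received chemicals for 48 h in duplicate, highest concentration 100 uM with half-log dilutions.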

[14] = read-out: Heat shock 70 kDa protein 1 (HSPA1A), gene 3303; test: LTEA_HepaRG_HSPA1A: Life Technologies and Expression Analysis (LTEA) Assay for Heat shock 70 kDa protein 1 (HSPA1A) using HepaRG (AID 2283502)
In short: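 An oxidative-stress marker readout: HepaRG cells treated 48 h in duplicate with an eight-point series (highest 100 uM) had HSPA1A mRNA quantified by TaqMan qRT-PCR. Activity was fitted in both directions using 0.5% DMSO as baseline.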

CYP2E1 (gene 1571) = test: LTEA_HepaRG_CYP2E1: Life Technologies and Expression Analysis (LTEA) Assay for CYP2E1 using HepaRG (AID 2283485)
In short: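 Assay uses 48 h exposure of HepaRG hepatic cells, eight concentrations to 100 uM. Expression of CYP2E1 is quantified by TaqMan qRT-PCR with ACTB, GAPDH and POLR2A normalization; curves fitted in both directions relative to vehicle.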

Measured: AC50

Cytochrome P450 3A7 (Homo sapiens), sequence (P24462 whole entry, looked up): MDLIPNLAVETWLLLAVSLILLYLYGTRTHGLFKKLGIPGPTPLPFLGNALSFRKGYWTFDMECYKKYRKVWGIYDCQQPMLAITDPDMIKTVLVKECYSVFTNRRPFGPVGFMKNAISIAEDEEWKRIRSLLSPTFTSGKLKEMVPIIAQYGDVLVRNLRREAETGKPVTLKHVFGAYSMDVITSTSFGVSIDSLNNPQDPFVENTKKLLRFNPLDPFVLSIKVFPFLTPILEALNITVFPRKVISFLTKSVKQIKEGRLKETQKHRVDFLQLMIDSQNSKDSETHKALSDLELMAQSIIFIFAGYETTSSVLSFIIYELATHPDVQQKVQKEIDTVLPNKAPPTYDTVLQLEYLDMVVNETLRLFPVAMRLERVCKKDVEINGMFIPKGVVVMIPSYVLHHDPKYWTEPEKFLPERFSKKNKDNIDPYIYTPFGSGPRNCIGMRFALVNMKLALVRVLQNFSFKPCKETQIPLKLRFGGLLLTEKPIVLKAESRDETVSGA

CCc1nn(C)c(C(=O)NCc2ccc(C(C)(C)C)cc2)c1Cl
active: CYP2C8 (gene 1558) 0.414 µM | CYP2C9 (gene 1559) 5.99 µM | CYP4A11 (gene 1579) 0.393 µM | [1] 0.738 µM | [2] 50 µM | [3] 50 µM | [5] 0.35 µM | CYP3A5 (gene 1577) 88.9 µM | [6] 5 µM | [7] 0.677 µM | [8] 11.9 µM | [9] 11.9 µM | [10] 50 µM | [11] 0.6 µM | [12] 12.2 µM | [13] 4.76 µM | [14] 9.92 µM
inactive: [4]

CNC(=S)S
inactive: CYP2C8 (gene 1558) | CYP2C9 (gene 1559) | CYP4A11 (gene 1579) | [1] | [2] | [3] | [4] | [5] | CYP3A5 (gene 1577) | [6] | [7] | [8] | [9] | [10] | [11] | [12] | [13] | [14]

COC(=O)c1ccccc1C(=O)OC
inactive: CYP2C8 (gene 1558) | CYP2C9 (gene 1559) | CYP4A11 (gene 1579) | [1] | [2] | [3] | [4] | [5] | CYP3A5 (gene 1577) | [6] | [7] | [8] | [9] | [10] | [11] | [12] | [13] | [14]

CCOP(=S)(OCC)SCn1c(=O)oc2cc(Cl)ccc21
inactive: CYP2C8 (gene 1558) | CYP2C9 (gene 1559) | CYP2E1 (gene 1571) | CYP4A11 (gene 1579) | [1] | [3] | [4] | [5] | CYP3A5 (gene 1577) | [6] | [7] | [8] | [9] | [10] | [11] | [12] | [13] | [14]

CC(C)C1(C)N=C(c2nc3ccccc3cc2C(=O)O)NC1=O (stereo not drawn)
inactive: CYP2C8 (gene 1558) | CYP2C9 (gene 1559) | CYP2E1 (gene 1571) | CYP4A11 (gene 1579) | [1] | [3] | [4] | [5] | CYP3A5 (gene 1577) | [6] | [7] | [8] | [9] | [10] | [11] | [12] | [13] | [14]

Cc1ccc(-c2c(Cl)nc(C#N)n2S(=O)(=O)N(C)C)cc1
active: CYP2C8 (gene 1558) 9.33 µM | CYP2C9 (gene 1559) 7.78 µM | CYP2E1 (gene 1571) 5.17 µM | CYP4A11 (gene 1579) 10.4 µM | [1] 21.7 µM | [5] 83.5 µM | [6] 4.76 µM | [7] 73.9 µM | [8] 10 µM | [9] 9.43 µM | [10] 7.01 µM | [11] 11.7 µM | [13] 50 µM
inactive: [3] | [4] | CYP3A5 (gene 1577) | [12] | [14]
